Molecules are shown by their SMILES. Values without a mark were called inactive. How the calls were made is not given here.

This experiment deals with Aerobactin synthetase IucA (Klebsiella pneumoniae, hypervirulent). Nature of the experiment: biochemical IucA inhibition screen of LOPAC library by absorbance (AID 1346212).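 Further: 100% = no compound wells and 0% = no enzyme wells.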 The conditions noted are these: IucA enzyme assay, absorbance (OD) readout; stronger effect = lower value;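 tested at 8 µM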.
By remaining activity is commonly meant the signal under treatment as a percentage of the control signal. For `CN(Cc1cnc2nc(N)nc(N)c2n1)c1ccc(C(=O)N[C@@H](CCC(=O)O)C(=O)O)cc1`, the remaining activity is 117%. Consider `C[N+](C)(C)CC=O`, for which the remaining activity was 101%.

For `N[C@@H](Cc1ccc(F)cc1)C(=O)O`, the remaining activity is 95%. To `C[C@H](NCCc1ccc(O)cc1)[C@H](O)c1ccc(O)cc1` belongs 94.5%. To `CCCCC#Cc1nc(N)c2ncn([C@@H]3O[C@H](C(=O)NCC)[C@@H](O)[C@H]3O)c2n1` belongs 96.4%; to `COc1ccc(Cl)cc1NC(=O)Nc1cc(C)nc2ccccc12`, 95%; to `OC[C@H]1O[C@@H](n2cnc3c(NC4CCCC4)ncnc32)[C@H](O)[C@@H]1O`, 117%.

Regarding `CC(C)(C)c1ccc(C(O)CCCN2CCC(C(O)(c3ccccc3)c3ccccc3)CC2)cc1` (stereo not drawn), the remaining activity was 101%.

The record behind these values is PubChem BioAssay.
